Reference: PubChem BioAssay AID1878 (Sanford-Burnham Center for Chemical Genomics, 2009)
The campaign covered roughly 1,000 compounds. About 200 (20%) were called active. Only a sample is shown. Potency and affinity values are given separately. Unmarked numbers belong to inactive results. No stated cut-off is given here; in the data, active means inhibition above about 55%; inactive means the rest.

The compounds below were run against Dual specificity protein phosphatase 3 (Homo sapiens) (UniProt P51452) (assay: VHR1 phosphatase inhibitors, biochemical (AID 1878)). Settings: recombinant VHR phosphatase, fluorogenic substrate; at 13.3 µM; active compounds read high.
Dual specificity protein phosphatase 3 (Homo sapiens), sequence (P51452 whole entry, looked up): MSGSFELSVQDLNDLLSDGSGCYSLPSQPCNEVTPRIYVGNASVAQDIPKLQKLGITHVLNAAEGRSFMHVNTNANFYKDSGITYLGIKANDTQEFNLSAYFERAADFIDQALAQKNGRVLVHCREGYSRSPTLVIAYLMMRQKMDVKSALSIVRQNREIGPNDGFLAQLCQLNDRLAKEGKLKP

Row | Structure (SMILES) | inhibition
1 | O=c1cc(-c2ccc([N+](=O)[O-])cc2)nc2cc(-c3ccc(Cl)cc3)[nH]n12 | 97.6% (active)
2 | COc1ccc(C2=NN(C(=O)CCCC(=O)O)C(c3cn(-c4ccccc4)nc3-c3ccccc3)C2)cc1 (centres undefined) | 91.6% (active)
3 | COc1cc(NC(=O)CN2CCN(c3ccccn3)CC2)cc(OC)c1OC | 6%
4 | COC(=O)c1cc(S(=O)(=O)NCCN2CCN(c3ccccc3F)CC2)c[nH]1 | 17.5%
5 | O=C(COc1ccccc1)NCCc1cnc[nH]1 | -4.2%
6 | Cn1c(=O)oc2cc(S(=O)(=O)NCCC(=O)NCc3ccccc3Cl)ccc21 | 14.6%
7 | CC(C)/C=C/CN1CCCC(N2CCN(c3cccc(Cl)c3)CC2)C1 (centres undefined) | -15%
8 | COc1ccccc1NC(=O)C1CCCN(S(=O)(=O)c2ccc3c(c2)CC(C)N3C(C)=O)C1 (centres undefined) | 17.3%
9 | COc1cc(C(=O)OC2C[C@H]3CC[C@@H](C2)N3C)ccc1O (some centres undefined) | -1.1%
10 | N#Cc1c(N2CCCC2)nc(N)c2c(N)nc(N3CCCC3)cc12 | 78.3% (active)
11 | CCOc1ccccc1OCCN1CCCC1 | -12.9%
12 | Cc1cc(C(=O)N/N=C/c2cc([N+](=O)[O-])cc(C)c2O)n[nH]1 | 76.1% (active)
13 | Cc1ccc(S(=O)(=O)N(C)CC(=O)OCC(=O)NC(=O)NC(C)C)cc1 | -21.6%
14 | O=c1oc(-c2ccccc2Cl)nc2ccsc12 | 5.6%
15 | CCCc1c(C(=O)N/N=C(\C)CCc2ccccc2)nnn1-c1nonc1N | 1.7%
16 | CCC1CCCCN1CCCNC(=O)C1CC(=O)N(CCc2ccccc2)C1 (centres undefined) | 20.9%
17 | COc1cccc(NC(=O)CN(C)S(=O)(=O)c2ccc3[nH]c(=O)oc3c2)c1 | 9%
18 | Cn1nc(-c2ccc(C(=O)Nc3ccc(F)cc3)cc2)c2ccccc2c1=O | 96.2% (active)
19 | Cc1oc(-c2ccc(Cl)cc2)nc1CS(=O)CC(=O)NCCN1CCCCCC1 (centres undefined) | -27.9%
20 | Cc1ccc(C)c(Nc2ccc3nonc3c2[N+](=O)[O-])c1 | -8.6%
21 | COc1cc(C(=O)N2CCc3ccccc32)c([N+](=O)[O-])cc1OC | 26.5%
22 | CCOC(=O)c1ccc(S(=O)(=O)Nc2ccc(N3CCOCC3)cc2)cc1 | -9%
23 | COc1ccc(Nc2ccc([N+](=O)[O-])cn2)cc1 | -0.2%
24 | COc1ccccc1NS(=O)(=O)c1ccc2oc(SC)nc2c1 | -3.1%

Row | Structure (SMILES) | inhibition
25 | O=C(Nc1c(C(=O)N2CCC(N3CCCCC3)CC2)oc2ccccc12)c1ccc(F)cc1 | -2.2%
26 | CC(C)(C)SC(=O)C[C@@H]1NS(=O)(=O)OC2CCCCC21 (some centres undefined) | 24.7%
27 | CC(=O)NC(Cc1ccc(F)cc1)C(=O)NC1CCN(S(=O)(=O)c2ccccc2)CC1 (centres undefined) | 41%
28 | C/C(=N\N1CCN(c2ccccc2)CC1)c1ccc(O)cc1 | -1.9%
29 | Cn1c(=O)c2c(ncn2CCOc2ccc(F)cc2)n(C)c1=O | -6.4%
30 | CCC1CCCCN1C(=O)c1ccc(OC2CCN(C(=O)CCOC)CC2)cc1 (centres undefined) | -6.7%
31 | Oc1ccc(NCc2ccc(OCc3ccccc3)cc2)cc1 | -5.6%
32 | Cc1c(C)c2ccc(OCC(=O)NCCCn3ccnc3)c(C)c2oc1=O | -9.5%
33 | CCOc1ccc(CNC(=O)c2cccc(NC(=O)C3=C(C)OCCS3)c2)cc1 | 5.4%
34 | Cc1cc(C)c(S(=O)(=O)c2cccc(Br)c2C)c(=O)[nH]1 | 9.5%
35 | COc1cc(OC)c(NC2=CC(=O)C(=O)c3ccccc32)cc1Cl | 6.7%
36 | CCn1c(SCC(=O)N2CCOCC2)nc2c(c1=O)SC(C)C2 (centres undefined) | -2.5%
37 | CCC1CCCCN1CCCNC(=O)CN1C(=O)COc2ccc(S(=O)(=O)N3CCOCC3)cc21 (centres undefined) | 1.2%
38 | COC(=O)c1ccccc1NC(=O)CCS(=O)(=O)c1ccc(Br)cc1 | 89.7% (active)
39 | Cc1nn(CC(=O)NCCCN2CC(C)CC(C)C2)c(=O)c2cccn12 (centres undefined) | -10.3%
40 | CCC1CCCCN1CCCNC(=O)CS(=O)Cc1nc(-c2ccc(OC)c(OC)c2)oc1C (centres undefined) | 15.7%
41 | CN(C)c1ccc(NC(=O)Nc2ccc3c(c2)nnn3C)cc1 | 38.6%
42 | CC(=O)c1ccc(NC(=O)CCn2c(=S)oc3ccccc32)cc1 | 40.7%
43 | CCCN1C2CCCC1CC(NC(=O)c1ccccc1OC)C2 (centres undefined) | -6.6%
44 | CCCCNC(=O)NNC(=O)C1CC1(c1ccccc1)c1ccccc1 (centres undefined) | 9.1%
45 | O=C(CCCN1C(=O)C(c2ccccc2)Oc2cccnc21)Nc1ccccc1Cl (centres undefined) | 4.6%
46 | CCn1c(=O)n(CC)c2cc(N3CCCC3)c(NC(=O)c3ccccc3F)cc21 | -2.4%
47 | Cc1cc(C)cc(NCc2cc(=O)oc3cc(C)c(O)cc23)c1 | 8.5%
48 | COCCNc1cc(C)nc2c3c(C)cc(C)nc3nn12 | 9.5%

Row | Structure (SMILES) | inhibition
49 | O=C1CCC(C(=O)N2CCCC2)CN1Cc1cccc(C(F)(F)F)c1 (centres undefined) | -14.6%
50 | O=C(O)c1ccc(NC(=S)NC(=O)C(c2ccccc2)c2ccccc2)cc1 | -6.3%
51 | Cc1c(C)c2cc(Cl)c(OCC(=O)NC3CC(C)(C)NC(C)(C)C3)cc2oc1=O | -11.9%
52 | NC(=O)C(c1ccccc1)c1ccc(C(=O)c2ccccc2)cc1 (centres undefined) | -3.2%
53 | COc1cc(OC)cc(C(=O)NN(CCC#N)C2=NS(=O)(=O)c3ccccc32)c1 | 15.9%
54 | CN(C)CCN(Cc1ccccc1)C(=O)C1CCN(c2ncnc3c2nc2n3CCCCC2)CC1 | -3.7%
55 | COc1ccc(Nc2nc(-c3sc(C)nc3C)cs2)c(OC)c1 | 23%
56 | N=C1/C(=C\c2ccc(-c3cccc(C(=O)O)c3)o2)C(=O)N=C2SC=C(c3ccccc3)N12 | 88.1% (active)
57 | O=C(NC(=S)Nc1ccccc1N1CCCC1)c1ccccc1Br | -1.6%
58 | CCOc1cc(/C=N/NC(=O)c2ccc(-c3csc(Nc4ccc(C)cc4)n3)cc2)ccc1OCC(=O)O | 75.5% (active)
59 | COc1ccc(NC(=O)CSc2ccc3nnc(CCNC(=O)c4ccccc4)n3n2)cc1 | -4.5%
60 | CC(C)Cn1c(C23CC4CC(CC(C4)C2)C3)n[nH]c1=S | 10%
61 | CCOc1ccc(C(=O)Nc2cc3c(cc2N2CCCC2)n(CC)c(=O)n3CC)cc1OCC | -0.2%
62 | C[C@@H]1NC(=O)N(c2ccc(F)cc2)C1=O | -6.6%
63 | Cc1ccc(-c2nn3c(C)nnc3s2)cc1NC(=O)c1ccc(-c2ccc(Cl)cc2Cl)o1 | 99.7% (active)
64 | CC(=O)N1CCN(c2ccc(NCc3cccc4ccccc34)cc2)CC1 | 3.9%
65 | COc1ccc(C2NC(=O)CCC2[N+](=O)[O-])cc1OC (centres undefined) | -5.6%
66 | CC(C)[C@H](NC(=O)C1CCN(S(=O)(=O)c2ccccc2)CC1)C(=O)NCc1ccccc1 | 12.2%
67 | Cc1cc(-n2c(SCC(=O)NCCC3=CCCCC3)nc3n[nH]c(C)c3c2=N)ccc1Cl | 15.1%
68 | CC(=O)N1CC(=O)Nc2ccc(F)cc2C1c1ccccc1 (centres undefined) | 32.3%
69 | c1ccc(-c2ccnc3nc(N4CCN(c5ccccc5)CC4)nn23)cc1 | 19%
70 | CCOc1ccccc1N(C(=O)c1ccco1)C(C(=O)NC1CCCC1)c1cccs1 (centres undefined) | 14.1%
71 | CCC1CCCCN1CCCNC(=O)c1cn(C)c2ccc(S(=O)(=O)N3CCOCC3)cc2c1=O (centres undefined) | -9.8%
72 | O=C1NN(c2ccccc2)C(=O)/C1=C\c1ccccc1 | 5.2%

Row | Structure (SMILES) | inhibition
73 | COc1ccc(Br)cc1S(=O)(=O)N1CCCc2ccccc21 | -6.5%
74 | CC1CCCCN1CCCNC(=O)Cn1c(=O)c2cccn2c2ccccc21 (centres undefined) | -1.3%
75 | CS(=O)(=O)NN1C(=O)c2ccccc2NC1c1ccccc1F (centres undefined) | -7.9%
76 | COc1ccc(CN2C(=O)c3cccnc3C2=O)cc1S(=O)(=O)NC1CCCCC1 | -2.5%
77 | Cc1ccc(OCC(=O)Nc2ccc(C(N)=O)cc2)cc1 | 19.4%
78 | Cn1c(=O)c2[nH]c(N3CCCCC3)nc2n(C)c1=O | 6.6%
79 | Cc1ccccc1C1NC(=O)c2ccccc2O1 (centres undefined) | -14%
80 | CCN(CC)CCCNc1oc(-c2ccccc2[N+](=O)[O-])nc1C#N | 22.5%
81 | CCOC(=O)c1c(C)n(CCOc2ccccc2)c2ccc(O)cc12 | 14.4%
82 | CCCC(NC(=O)Cc1c(C)c2cc3c(C)c(C)oc3c(C)c2oc1=O)C(=O)N[C@@H](Cc1ccccc1)C(=O)O (some centres undefined) | 68.8% (active)
83 | CC1CC(C)CN(CCCNC(=O)Cn2cccc2C(=O)c2ccccc2)C1 (centres undefined) | -12.8%
84 | Oc1cc(Br)ccc1C=Nc1ccc(N2CCCCC2)cc1 | -10%
85 | O=C1Nc2ccccc2C1=Nc1ccc(F)cc1 | -4.5%
86 | Cc1ccc(NC(=O)COc2cccc(/C=C3\SC(=S)N(CCC(=O)O)C3=O)c2)cc1Cl | 79.2% (active)
87 | CC1CCCC(C)N1/N=C/c1ccc(O)c(O)c1 (centres undefined) | 2.9%
88 | Cc1ccc(Oc2coc3cc(O)ccc3c2=O)cc1 | 1%
89 | Cc1ccc(NC(=O)CNC(=O)N2CC(=O)Nc3ccccc32)cc1F | 15.4%
90 | Cc1cccc(NC(=O)COc2ccc(/C=C\c3[nH]c(=O)[nH]c(=O)c3[N+](=O)[O-])cc2)c1 | 98.7% (active)
91 | O=C(c1ccc(NC2=NC3CS(=O)(=O)CC3S2)cc1)N(CCO)Cc1ccccc1 (centres undefined) | 0.9%
92 | C=CCc1cc(Cl)ccc1OCCOCCNC(C)(C)C | -15%
93 | CC(C)(C)C(=O)NN=C1CCC(c2ccccc2)CC1 (centres undefined) | -3.9%
94 | Cc1ccc2c(c1)N(CC(=O)NCCCN1CCCCC1C)C(=O)c1cccnc1O2 (centres undefined) | -7.1%
